Bioassay records as filed in PubChem BioAssay.
GAA glycogen mod = alters human alpha-glucosidase cleavage of glycogen. 0.38% of 300,000 active. P10253. recombinant GAA, glycogen substrate, Amplex Red glucose oxidase fluorescence. Potency, µM (titrated, usually from 76.4 µM), for inactives: top-dose activity change, negative = inhibition, hits mostly inhibitors;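 also: potency is read from the fitted curve at half-maximal effect; 0% = full enzyme reaction and -100% = no-enzyme basal signal; the screen sought inhibitors and activators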
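Recombinant human alpha-glucosidase (4 nM final) hydrolysed bovine liver glycogen (30 ug) for 40 min at 37 C in pH 5.0 citrate/phosphate with 0.01% Tween-20. Released glucose detected by glucose oxidase/Amplex Red, Ex 573/Em 610 nm. Compounds up to 77 uM; AC50 from Hill fits.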
aGal spleen mod = inhibits or activates alpha-galactosidase in human spleen homogenate; human spleen homogenate, 4MU-alpha-Gal fluorescence, 40 min; Potency, µM (series often up to 80 µM), without a hit: at the highest dose activity change, negative = inhibition, usual class: inhibitors; 0.008% of 240,000 active;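 also: potency is read from the fitted curve at half-maximal effect; 0% = enzyme with vehicle and -100% = no enzyme basal signal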
Target sequence (P06280 32-429 limits assumed): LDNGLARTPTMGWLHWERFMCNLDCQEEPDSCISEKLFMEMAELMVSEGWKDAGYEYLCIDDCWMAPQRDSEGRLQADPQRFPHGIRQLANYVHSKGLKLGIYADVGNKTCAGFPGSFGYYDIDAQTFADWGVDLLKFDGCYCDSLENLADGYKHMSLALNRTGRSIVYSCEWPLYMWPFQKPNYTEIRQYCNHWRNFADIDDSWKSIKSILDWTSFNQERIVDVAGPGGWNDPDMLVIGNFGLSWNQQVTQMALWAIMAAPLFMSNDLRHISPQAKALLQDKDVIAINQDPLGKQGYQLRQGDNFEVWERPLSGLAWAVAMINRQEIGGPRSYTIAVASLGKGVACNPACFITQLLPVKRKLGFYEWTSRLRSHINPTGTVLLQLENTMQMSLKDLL
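Fluorogenic readout (Ex 365/Em 440 nm) of 4-methylumbelliferone released from 1 mM 4-MU-alpha-galactoside by spleen homogenate, 40 min at 37C, pH 5.0. Data normalized to no-enzyme and enzyme controls; Hill-equation AC50 from compound titrations.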
GAA inhib = alpha-glucosidase (human) inhibition; 0.005% of 200,000 active; purified human GAA, 4-MU-alpha-glucoside fluorescence; Potency, µM (top dose mostly 76.9 µM), for inactives: at the highest dose activity change, negative = inhibition, most hits filed as inhibitors;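 also: potency is read from the fitted curve at half-maximal effect; plate controls were uninhibited enzyme wells for no effect and no-enzyme background for full effect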
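Human alpha-glucosidase, 4 nM, pre-mixed with test compounds before 400 uM 4-methylumbelliferyl substrate; 20 min room temperature at pH 5.0. Fluorescence read after pH 10 stop; AC50 values from Hill-equation fits.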
N370S GC = inhibits or activates N370S mutant glucocerebrosidase; 0.092% of 330,000 active; P04062; Potency, µM (titrated, usually from 59.4 µM), without a hit: at the highest dose activity change, negative = inhibition, most hits filed as inhibitors; N370S GC spleen homogenate, 4MU-glucoside fluorescence; AID 2101;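 also: potency is read from the fitted curve at half-maximal effect; 0% = full enzyme activity and -100% = no enzyme basal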
GLA inh pH 4.5 = alpha-galactosidase A (human) inhibition, pH 4.5; P06280; purified enzyme, 4-MU-alpha-Gal fluorescence, pH 4.5; activity change, negative = inhibition, % at 105 µM; 230,000 tested, under 10 active;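 also: 0% = full activity with enzyme and -100% = basal without enzyme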
aGlu spleen mod = lysosomal alpha-glucosidase (human) modulation. P10253. human spleen homogenate, 4-MU-alpha-glucoside fluorescence. Potency, µM (top dose mostly 79.9 µM), inactives show at the top dose activity change, negative = inhibition, most hits filed as inhibitors. 0.006% of 240,000 active. AID 2112;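 also: potency is read from the fitted curve at half-maximal effect; 0% = enzyme with vehicle and -100% = no enzyme basal signal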
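Human spleen homogenate (1 ug) with 4-methylumbelliferyl-alpha-D-glucopyranoside (1 mM final) in 50 mM citrate/phosphate pH 5.0, 0.01% Tween-20; 40 min at 37 C. Stopped at pH 10; 4-MU fluorescence Ex 365/Em 440 nm; AC50 by Hill fit.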
* = called active by the depositor; ? = inconclusive; . = not tested or not shown; [ ] = remark or other dose. Shown are actives, neighbours in structure and some others; about 0.43% of the full set was active somewhere. Calls follow the shape of the dose curve; as a rule, active = well fitted curve in the direction sought with a large enough effect; inconclusive = small, poorly fitted or top-dose-only effect, or another doubt; inactive = no such curve, though single readings can be large; an effect the other way counts as inactive or inconclusive.

SMILES	GAA glycogen mod	aGal spleen mod	GAA inhib	N370S GC	GLA inh pH 4.5	aGlu spleen mod
CCN1CCN(C(=S)c2ccc(-c3ccccc3)cc2)CC1	-14%	2%	1%	11µM*	-7	7%
Nc1ccccc1Nc1nc2ccccc2[nH]1	20µM*	.	.	2%	.	.
COc1cc(C2Nc3ccc4ncccc4c3C3=C2C(=O)CCC3)cc(OC)c1O (centres undefined)	45µM*	-8%	-3%	-3%	-7	-5%
Cc1ccc(NNC(=O)c2c(F)cccc2Cl)cc1C	25µM*	2%	.	10%	-11	-2%
CCN1CCCc2cc(CN(CCN3CCOCC3)C(=S)Nc3cccc(C)c3)ccc21	?	-8%	-4%	-24%	-27	-3%
COc1cc(/C=C2\N=C3CCCCCN3C2=O)ccc1O	-25%	-2%	-10%	-17%	-10	-9%
CC(C)C[C@H](NC(=O)[C@H](CC(C)C)NC(=O)[C@H](Cc1ccccc1)NC(=O)[C@@H](N)CO)C(=O)N[C@@H](CCCNC(=N)N)C(=O)N[C@@H](CC(N)=O)C(=O)N1CCC[C@H]1C(=O)N[C@@H](CC(N)=O)C(=O)N[C@@H](CC(=O)O)C(=O)N[C@@H](CCCCN)C(=O)N[C@@H](Cc1ccc(O)cc1)C(=O)N[C@@H](CCC(=O)O)C(=O)N1CCC[C@H]1C(=O)N[C@@H](Cc1ccccc1)C(=O)O	.	5%	.	-1%	.	2%
COc1cccc(CS(=O)(=O)c2nnnn2-c2ccccc2)c1	.	-5%	.	9%	-12	-1%
COc1ccc(C(=O)NNc2ccccc2)cc1OC	22µM*	2%	0%	7%	-3	2%
C[C@H](NC(=O)N1CCc2nc(-c3ccccc3)c3c(c2C1)CO[C@@H](C)C3)c1ccccc1	.	3%[17.5 µM]	.	9%[12.8 µM]	-9	0%[17.4 µM]
Cc1ccccc1NC(=O)CC1SC(=O)N(c2ccccc2)C1=O (centres undefined)	25µM*	-8%	-10%	-1%	-3	-7%
O=C(c1ccncc1)c1ccc(N2CCN(C3CC(=O)N(Cc4cccs4)C3=O)CC2)cc1 (centres undefined)	-7%	1%	1%	1%	-5	-5%
O=c1cc(-c2ccccc2)oc2cc(O)c(O)c(O)c12	.	11%	.	?	-14	9%
CC(C)c1cccc2nc3c(c(C(C)(C)C)c12)Cn1c-3cccc1=O	.	?	.	?	12	0%
N=c1c2c(-c3ccccc3)c(-c3ccccc3)n(Cc3ccccc3)c2ncn1CCO	5%	-16%	?	4µM*	?	-19%
CCN(CC)c1ccc(NC(=S)NC(=O)c2cccs2)cc1	14µM*	11%	7%	?	1	5%
Cc1ccccc1C(=O)NNc1ccc(-c2csnn2)cc1	16µM*	1%	-2%	-26%	-2	6%
C#CCOCCOCCOCCNc1nc(N2CCN(C(=O)CCCCCCCCCCNC(=O)[C@H]([C@@H](C)CC)n3cc(CCCCN=C(N)N)nn3)CC2)nc(N2CCN(C(=O)CCCCCCCCCCNC(=O)[C@H](CCCCN)n3cc(C)nn3)CC2)n1	.	.	.	16µM*	.	.
COc1cc(/C=N/Nc2ccccc2)ccc1O	?	.	.	-8%	.	.
CCOc1ccc(NC(=O)N(Cc2c[nH]c3ccccc23)C2CCCCCC2)cc1	-23%[76.3 µM]	.	.	.	.	.
COc1cccc(CNC(=O)Nc2cccs2)c1	?	6%	-4%	-13%	-6	-17%
c1ccc(-c2nc3cnccn3c2Nc2ccc3c(c2)OCCO3)cc1	?	-1%	-4%	-9%	-4	-1%
O=[N+]([O-])/C(C=Nc1ccccc1O)=C\Nc1ccccc1O	3.5µM*	-8%	.	-13%	-5	-1%
O=S(=O)(CCC(F)=C(F)F)c1nnnn1C1CCCCC1	.	-4%	.	-2%	-8	2%
CCc1ccc(NC(=O)Nc2cccs2)cc1	?	-16%	2%	-3%	0	-5%
CC(NC(=O)Nc1ccccc1O)(C(F)(F)F)C(F)(F)F	16µM*	6%	-12%	3%	-14	3%
Cc1cc(C)cc([N+](=O)[O-])c1	.	-4%	.	-2%	.	-3%
O=C(Nc1ccc(N2CCOCC2)cc1)NC1CCCCC1	?	-10%	1%	3%	0	-3%
COC(=O)c1c(NC(=O)COC(=O)CCNS(=O)(=O)c2ccccc2)sc(C)c1C	.	.	.	0%	.	.
Nc1nc(-c2cccs2)c(NC(=O)c2ccccc2)s1	20µM*	-2%	-5%	-14%	-6	9%
